Our source for the z-score values is PubChem BioAssay.

Molecules are shown by their SMILES. Unmarked numbers belong to inactive results.

This experiment is described as follows: FRG1 expression reporter modulators in myotubes – cell-based, C2C12 myotubes, firefly/Renilla luciferase, luminescence, FRG1 inhibition for FSHD, primary screen (AID 1084). Conditions: FRG1 promoter luciferase, higher = more signal, called active from +8 up or from −8 down.
As to `C=C(/C(=C/C[C@H](OC(C)=O)c1ccccc1OCCO)c1cc(C(=O)OC)ccc1OC)C(C)C`, the z-score is -0.976.

As for `C[N+](C)(C)CCCC[C@@H]1NC(=O)[C@H]2C[C@@H](C(=O)NCCCCCCN)[C@@H](c3ccc(O)cc3)N2C1=O`, the z-score was -0.194.

For `COc1ccccc1CN1C(=O)c2ccccc2[C@](Cc2ccccc2I)(C(=O)NCC(F)(F)F)[C@@H]1c1ccc(CO)cc1`, the z-score is -0.719.

In the case of `O=C(NCc1ccccc1)[C@@H]1c2ccccc2C(=O)N(Cc2ccccc2C(F)(F)F)[C@H]1c1ccc(CO)cc1`, the z-score was -3.23.

On to `COC(=O)[C@H](Cc1ccccc1)N1CC(/C=C/C2CC2)=C[C@H]1[C@H](O)Cc1ccccc1`, for which the z-score was -2.56.

Consider `CCOC(=O)C1=CC[C@@H](c2ccc(OCc3ccccc3)c(OC)c2)N(S(=O)(=O)c2ccc(C)cc2)[C@H]1c1ccc(SC)cc1`, for which the z-score is -0.895.

`COc1cccc(/C=C/C=O)c1`: the z-score is 1.02.

With `CC(=O)NCCCC[C@@H]1NC(=O)[C@H]2C[C@@H](C(=O)NCCCC[N+](C)(C)C)[C@@H](c3cccc(OCCO)c3)N2C1=O`, the z-score is 0.647.

Turning to `O=C1C2C=CC(C(O)c3ccccc3)N(Nc3ccccc3F)C2C(=O)N1c1ccccc1` (stereo unspecified), the z-score is -2.14.

Turning to `CCOC(=O)C[C@H]1[C@H](OC(=O)c2ccccc2-c2ccccc2)[C@@H](NC(=O)c2ccc(-c3ccccc3)cc2)c2cc(OCCCO)ccc2N1C(=O)c1ccc2ccccc2n1`, the z-score was 0.835.

Turning to `CO[C@]12C=C(Br)[C@@H](C[C@@H]1c1cccc(C)c1)[C@@]1(CO1)C2=O`, the z-score is 1.22.
